In PubChem BioAssay:
Calls of active or inactive are those of the source. Cut-off read from the data, not from the text of the source, unless noted: active = nuclear beta-catenin stimulation mostly above about 4.2% (no sharp cut-off); inactive = mostly below about 10%.

Columns and labels:
[1] = Wnt pathway potentiators raising nuclear beta-catenin – imaging, WNT3A-conditioned medium, mouse C2C12, NPC library, primary screen (AID 1117326); details: stronger effect = higher value; note: reference of the scale not given here
[2] = stimulators of insulin release from INS-1E, primary screen, cell-based, 5 mM glucose, NPC library (AID 1117329;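 active = compound raises insulin release from rat beta cells at 5 mM glucose, no numeric limit stated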; note: reference of the scale not given here); details: rat INS-1E insulin secretion, at 10 µM, stronger effect = higher value
[3] = growth inhibition of GSK3B-pretreated HCT116 cells – cell-based, CellTiter-Glo, 0.2 to 20 µM (AID 1117336;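 active = compounds lowering colon cancer cell viability after pretreatment blocking the GSK3B kinase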); details: HCT116 viability after GSK3B inhibitor, at 20 µM, stronger effect = higher value
[4] = inhibition of endothelial tube formation, primary screen, imaging, VEGF stimulated, CD31 staining, tube area, NPC library (AID 1117340;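 active = compound that reduces growth-factor-driven endothelial tube area in a mixed cell culture, no cutoff stated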); details: VEGF-stimulated ADSC/ECFC co-culture, at 10 µM, stronger effect = higher value
[5] = GLP1 release stimulators, primary, NCI-H716, NPC library (AID 1117341;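 active = compound raises GLP1 secretion from the human gut endocrine cells, with no numeric limit stated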; note: reference of the scale not given here); details: NCI-H716 cells, at 10 µM, stronger effect = higher value
[6] = HCT116 colon cancer cell growth inhibition, primary screen, CellTiter-Glo luminescence, NPC library (AID 1117342;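 active = compounds that lower survival of HCT116 colon cancer cells in the luminescence readout, no numeric limit stated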); details: at 20 µM (top of the series)
[7] = reduced SW480 viability measured with CellTiter-Glo, NPC library, primary (AID 1117343;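 active = compounds that lower viability of the colon cancer cells in the luminescence readout, with no numeric limit stated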); details: CellTiter-Glo luminescence; at 20 µM (top of the series)
[8] = NPC library primary testing for decreased DLD-1 cell viability via CellTiter-Glo (AID 1117346;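 active = compounds that lower survival of DLD-1 colon cancer cells in the luminescence readout, no cutoff given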); details: DLD-1 viability, CellTiter-Glo luminescence; at 20 µM (top of the series)

CCOC(=O)Cn1cccc1-c1nc(-c2ccc(OC)cc2)c(-c2ccc(OC)cc2)s1
inactive: nuclear beta-catenin stimulation ([1]; at 10 µM) -0.6% | insulin secretion stimulation [2] 1.9% | viability decrease [3] 35.5% | tube area decrease [4] 6.7% | GLP1 secretion stimulation [5] -0.1% | inhibition of viability [6] 46%
active: viability decrease (inhibition) [7] 88.2% | viability decrease (inhibition) [8] 77.5%
-1.4%: nuclear beta-catenin stimulation ([1]; stimulation, at 2 µM)

CC(=O)c1ccc(O)c(C(N)=O)c1
-1.6%: nuclear beta-catenin stimulation ([1]; stimulation, at 2 µM)
inactive: nuclear beta-catenin stimulation ([1]; at 10 µM) 0.2% | insulin secretion stimulation [2] 0.6% | viability decrease [3] 20.8% | tube area decrease [4] -0.3% | GLP1 secretion stimulation [5] 1.6% | inhibition of viability [6] 0.1% | viability decrease (inhibition) [7] -10.5% | viability decrease (inhibition) [8] 6.9%

O=C(Nc1ncc([N+](=O)[O-])s1)c1cccs1
-1.2%: nuclear beta-catenin stimulation ([1]; stimulation, at 2 µM)
inactive: nuclear beta-catenin stimulation ([1]; at 10 µM) -2.8% | insulin secretion stimulation [2] -0.4% | viability decrease [3] 45.8% | GLP1 secretion stimulation [5] -0.9% | inhibition of viability [6] 41.2% | viability decrease (inhibition) [7] 43.6%
active: tube area decrease [4] 46.3% | viability decrease (inhibition) [8] 67.5%

CCCCN1CCCC[C@H]1C(=O)Nc1c(C)cccc1C
0.4%: nuclear beta-catenin stimulation ([1]; stimulation, at 2 µM)
inactive: nuclear beta-catenin stimulation ([1]; at 10 µM) 0.3% | viability decrease [3] 26.6% | tube area decrease [4] -20.3% | GLP1 secretion stimulation [5] 2.9% | inhibition of viability [6] 23.7% | viability decrease (inhibition) [7] 21.1% | viability decrease (inhibition) [8] 23.1%
active: insulin secretion stimulation [2] 25.7%

CN(C)CCOc1ccccc1Cc1ccccc1
2.3%: nuclear beta-catenin stimulation ([1]; stimulation, at 2 µM)
inactive: nuclear beta-catenin stimulation ([1]; at 10 µM) -1.8% | viability decrease [3] -14% | tube area decrease [4] 4.9% | GLP1 secretion stimulation [5] -5.1% | inhibition of viability [6] 11.4% | viability decrease (inhibition) [7] 34% | viability decrease (inhibition) [8] 0.8%
active: insulin secretion stimulation [2] 22%

Nc1nc(N)c(-c2ccccc2)s1
inactive: nuclear beta-catenin stimulation ([1]; at 10 µM) 0.4% | insulin secretion stimulation [2] -2% | viability decrease [3] -1.63% | tube area decrease [4] 16.7% | GLP1 secretion stimulation [5] 2.1% | inhibition of viability [6] 10.2% | viability decrease (inhibition) [7] 48.5% | viability decrease (inhibition) [8] 2.53%
2.2%: nuclear beta-catenin stimulation ([1]; stimulation, at 2 µM)

COC(=O)[C@H]1[C@H]2C[C@@H]3c4[nH]c5cc(OC)ccc5c4CCN3C[C@H]2C[C@@H](OC(=O)COc2ccc(OC)cc2)[C@@H]1OC
inactive: nuclear beta-catenin stimulation ([1]; at 10 µM) 3.2% | insulin secretion stimulation [2] -1.2% | viability decrease [3] 10.9% | tube area decrease [4] 9.6% | GLP1 secretion stimulation [5] 8.5% | inhibition of viability [6] 33.6% | viability decrease (inhibition) [7] -12.3% | viability decrease (inhibition) [8] 1.9%
-0.2%: nuclear beta-catenin stimulation ([1]; stimulation, at 2 µM)

COc1ccc2cc(C=O)ccc2c1
inactive: nuclear beta-catenin stimulation ([1]; at 10 µM) 0.1% | insulin secretion stimulation [2] 0.95% | viability decrease [3] 17.4% | tube area decrease [4] -8.2% | GLP1 secretion stimulation [5] -3.7% | inhibition of viability [6] 16.4% | viability decrease (inhibition) [7] 7% | viability decrease (inhibition) [8] 5.8%
0.2%: nuclear beta-catenin stimulation ([1]; stimulation, at 2 µM)

CCCCCC[C@@H](CCC)C(=O)O
-0.9%: nuclear beta-catenin stimulation ([1]; stimulation, at 2 µM)
inactive: nuclear beta-catenin stimulation ([1]; at 10 µM) -0.3% | insulin secretion stimulation [2] 0.3% | viability decrease [3] 1.2% | tube area decrease [4] -29.5% | GLP1 secretion stimulation [5] 3.5% | inhibition of viability [6] 17.7% | viability decrease (inhibition) [7] 14% | viability decrease (inhibition) [8] 16.9%

COC(=O)CCC[N+](C)(C)C
active: viability decrease (inhibition) [7] 2.9%
0.6%: nuclear beta-catenin stimulation ([1]; stimulation, at 2 µM)
inactive: nuclear beta-catenin stimulation ([1]; at 10 µM) -0.8% | insulin secretion stimulation [2] -6.3% | viability decrease [3] -4.8% | tube area decrease [4] 6.6% | GLP1 secretion stimulation [5] -14% | inhibition of viability [6] 4.6% | viability decrease (inhibition) [8] -12.1%

CC(CC1c2ccccc2CCc2ccccc21)CN(C)C (stereo not given)
0.4%: nuclear beta-catenin stimulation ([1]; stimulation, at 2 µM)
inactive: nuclear beta-catenin stimulation ([1]; at 10 µM) -1% | viability decrease [3] 34.8% | tube area decrease [4] 9.8% | GLP1 secretion stimulation [5] -1.9%
active: insulin secretion stimulation [2] 29.8% | inhibition of viability [6] 44.4% | viability decrease (inhibition) [7] 84.4% | viability decrease (inhibition) [8] 87.7%

O=S(=O)(O)c1ccc2c(N=Nc3ccc(S(=O)(=O)O)c4ccccc34)c(O)c(S(=O)(=O)O)cc2c1
0.1%: nuclear beta-catenin stimulation ([1]; stimulation, at 2 µM)
inactive: nuclear beta-catenin stimulation ([1]; at 10 µM) 0.7% | insulin secretion stimulation [2] 2.6% | viability decrease [3] 0% | tube area decrease [4] 11.5% | GLP1 secretion stimulation [5] -3.9% | inhibition of viability [6] 2.8% | viability decrease (inhibition) [7] 19.3% | viability decrease (inhibition) [8] 6.8%

CCN1C(=O)c2ccccc2C1Nc1ccc(OCCN2CCCCC2)cc1 (stereo not given)
0.3%: nuclear beta-catenin stimulation ([1]; stimulation, at 2 µM)
inactive: nuclear beta-catenin stimulation ([1]; at 10 µM) 0.7% | insulin secretion stimulation [2] 18.5% | viability decrease [3] 10.5% | tube area decrease [4] 14.2% | GLP1 secretion stimulation [5] 7.7% | inhibition of viability [6] 47.4% | viability decrease (inhibition) [7] 13.4% | viability decrease (inhibition) [8] -3.1%

CCCCCCCCCCCCOS(=O)(=O)O
inactive: nuclear beta-catenin stimulation ([1]; at 10 µM) 2.3% | insulin secretion stimulation [2] 0.9% | viability decrease [3] -7.5% | tube area decrease [4] 4.9% | GLP1 secretion stimulation [5] 15.2% | inhibition of viability [6] -7.97% | viability decrease (inhibition) [7] -57.7% | viability decrease (inhibition) [8] -12.9%
1.9%: nuclear beta-catenin stimulation ([1]; stimulation, at 2 µM)

N#CC1(c2ccc(F)cc2)CCC(=O)CC1
-2.1%: nuclear beta-catenin stimulation ([1]; stimulation, at 2 µM)
inactive: nuclear beta-catenin stimulation ([1]; at 10 µM) -0.7% | insulin secretion stimulation [2] 2.2% | viability decrease [3] 5.9% | tube area decrease [4] 0.9% | GLP1 secretion stimulation [5] 1.7% | inhibition of viability [6] 8.6% | viability decrease (inhibition) [7] 3.1% | viability decrease (inhibition) [8] -1.9%
